Screening results: PubChem, National Center for Advancing Translational Sciences (NCATS)
Akt phos inh: inhibitors of Akt phosphorylation; Neuro2A IGF-stimulated pAkt S473 HTRF, 20 min; active compounds read low; actives 0.32% (n = 360,000); activity change, % for hits at 50 µM; in the data active = activity change below about -80%; inconclusive = mostly about -51% to -80%; also: % is scaled to controls: 0 for no effect and ±100 for the full control effect
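Neuro2A cells (4,500/well, DMEM with 0.5% FBS) were treated with compound at a single 50 µM final concentration, stimulated with 6 nM IGF for 20 min at 37 °C, and lysed. Phospho-Akt Ser473 was read by HTRF as 665/615 ratio ×10^4.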
RXFP1 agonist: agonists of human relaxin receptor RXFP1. AID 2676. actives 0.3% (n = 370,000). Q9HBX9. Potency, µM (top dose mostly 57.5 µM), without a hit: at the highest dose activation, most hits filed as activators. HEK293T-RXFP1 cAMP TR-FRET, 30 min; response scale: percent of porcine relaxin response, buffer zero; active = well fitted activation curve with a large enough effect; inconclusive = small, poorly fitted or top-dose-only effect; also: potency is read from the fitted curve at half-maximal effect; % is scaled to controls: 0 for no effect and ±100 for the full control effect; nearly all actives have a fitted effect of over 60% in size
Target sequence (Q9HBX9 whole entry, looked up): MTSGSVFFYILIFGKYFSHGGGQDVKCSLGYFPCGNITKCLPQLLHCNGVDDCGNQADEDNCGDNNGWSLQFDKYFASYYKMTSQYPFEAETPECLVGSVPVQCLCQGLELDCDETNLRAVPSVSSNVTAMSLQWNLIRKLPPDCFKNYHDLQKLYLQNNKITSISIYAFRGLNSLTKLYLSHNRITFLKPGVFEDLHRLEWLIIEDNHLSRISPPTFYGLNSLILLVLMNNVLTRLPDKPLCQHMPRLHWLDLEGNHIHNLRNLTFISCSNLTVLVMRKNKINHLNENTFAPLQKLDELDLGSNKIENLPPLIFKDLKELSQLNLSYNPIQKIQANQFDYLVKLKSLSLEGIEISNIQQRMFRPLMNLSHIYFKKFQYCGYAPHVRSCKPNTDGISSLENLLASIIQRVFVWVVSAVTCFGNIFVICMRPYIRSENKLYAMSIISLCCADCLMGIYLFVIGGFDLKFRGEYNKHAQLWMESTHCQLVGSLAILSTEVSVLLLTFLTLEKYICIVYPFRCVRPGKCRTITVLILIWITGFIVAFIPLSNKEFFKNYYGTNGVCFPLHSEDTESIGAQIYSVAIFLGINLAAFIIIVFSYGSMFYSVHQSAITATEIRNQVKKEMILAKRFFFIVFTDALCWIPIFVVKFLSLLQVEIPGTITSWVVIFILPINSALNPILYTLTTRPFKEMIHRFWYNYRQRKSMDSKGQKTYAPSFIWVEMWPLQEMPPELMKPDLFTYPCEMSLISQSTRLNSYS
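HEK293T cells stably expressing RXFP1 were pretreated with the PDE4 inhibitor Ro 20174, exposed to compounds for 30 min at 37C, lysed, and cAMP was read by TR-FRET. Data normalized to buffer (basal) and 29 nM porcine relaxin (100%).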
RXFP1 antag: blocks the human relaxin receptor RXFP1 | AID 1259400 | HEK293-RXFP1, relaxin-stimulated cAMP HTRF, 30 min; active compounds read low | Q9HBX9 | activity change, negative = inhibition, % at 57.5 µM | actives 0.59% (n = 350,000);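 active = activity change of -60% or lower, but not beyond a set lower limit; inconclusive = change between -60% and -40%, or beyond the set limit; inactive = change above -40%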; also: % is scaled to controls: 0 for no effect and ±100 for the full control effect
gsp ag: agonists of gsp mutant (McCune-Albright syndrome). Potency, µM (top dose mostly 76.9 µM), for inactives: at the highest dose activation (cAMP increase), usual class: activators. gsp mutant cells, cAMP HTRF, 30 min. actives 0.13% (n = 340,000); active = well fitted activation curve with a large enough effect; inconclusive = small, poorly fitted or top-dose-only effect, or another doubt; inactive = no such curve, though single readings can be large or run the other way; cell line not stated here;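 also: phosphodiesterase inhibitor Ro 20-1724 added with compounds to block cAMP breakdown; potency is read from the fitted curve at half-maximal effect; nearly all actives have a fitted effect of over 60% in size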
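Cells stably selected in G418 were plated at 2000/well, grown 16-24 hr, then given compounds in DMSO with the PDE inhibitor […] (300 uM solution added) for 30 min at 37C; cAMP was read by HTRF.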
gsp antag: antagonizes gsp, the McCune-Albright syndrome mutation. gsp-mutant cells, cAMP HTRF, 30 min. AID 624288. actives 0.4% (n = 340,000). Potency, µM (series often up to 76.9 µM), without a hit: top-dose activity change, negative = inhibition, usual class: inhibitors; calls by dose curve; cell line not stated here;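 also: intracellular cAMP measured with PDE inhibitor Ro 20-1724 present during compound exposure; potency is read from the fitted curve at half-maximal effect; % is scaled to controls: 0 for no effect and ±100 for the full control effect; nearly all actives have a fitted effect of over 65% in size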
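Cells in G418 medium, seeded 16-24 h, 37C; buffer exchange to DPBS + 1 mM CaCl2, 0.5 mM MgCl2, 0.05% BSA; cpds in DMSO + […] (300 uM stock), 30 min 37C; HTRF cAMP detection.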
* marks the source's active call; other numbers are inactive results; i = inactive; ? = inconclusive; nt = not tested or not shown; [ ] = dose if it differs, or a comment. In the library only some 1.3% were active in any assay of this set; here they are far more common.

SMILES	Akt phos inh	RXFP1 agonist	RXFP1 antag	gsp ag	gsp antag
CC1Cc2ccccc2N1C(=O)CSc1nnc(CSc2ncccn2)n1C (stereo not given)	-81%*	2%	3	-8%	-8%
Cc1ccc(-c2onc(C)c2C)cc1S(=O)(=O)Nc1cccc(Cl)c1C	nt	0%	-21	nt	nt
COc1ccccc1CNC(=O)c1cc(Sc2cccc(Cl)c2)nc2ccccc12	nt	7%	-2	nt	nt
O=C(OCC1(COC(=O)c2cccnc2)CCCC(COC(=O)c2cccnc2)(COC(=O)c2cccnc2)C1O)c1cccnc1	nt	nt	-8	nt	nt
FC(F)(F)c1cccc(N2CCN(Cc3nnc(-c4ccc5c(c4)OCO5)o3)CC2)c1	nt	4%	?	nt	nt
O=C(c1ccc2c(c1)N(Cc1ccc(Cl)cc1)C(=O)c1ccccc1S2(=O)=O)N1CCCC1	nt	0%	nt	nt	nt
O=C1c2ccsc2SCCN1Cc1ccc(F)cc1	i	4%	2	-65%	-23%
CCOc1ccc(NS(=O)(=O)c2c(C)nc3sc(C)c(C)n3c2=O)cc1	nt	0%	?	nt	nt
CC(COc1ccccc1)NN (stereo not given)	nt	nt	-11	nt	nt
CCOC(=O)N1CCN(C(=O)CSCC(=O)Nc2nc(-c3ccc(Cl)s3)cs2)CC1	i	1%	-18	-29%	25µM*
Cc1ccc(Cl)cc1N1CCN(C(=O)c2cccn2-c2nnc(N3CCCC3)s2)CC1	nt	-4%	-83*	nt	nt
CC#C[C@]1(O)CC[C@H]2[C@@H]3CCC4=CC(=O)CCC4=C3[C@@H](c3ccc(N(C)C)cc3)C[C@@]21C	i	3%	-36	nt	35µM*
Cc1noc(C)c1CSc1nnc(-c2c[nH]c3ccccc23)n1-c1ccc(Cl)cc1	-115%*	1%	-3	0%	-4%
CCOC(=O)c1ccc(NC(=O)C(CC)Sc2nncn3c2cc2oc(C)cc23)cc1 (stereo not given)	nt	14%	-79*	nt	nt
CN(C)CCCN1c2ccc3ccccc3c2Sc2cccc(Cl)c21	i	nt	-24	24%	6%
Cc1cccc(-c2nnc(SCC(=O)NCc3ccc4c(c3)OCO4)n2C)c1	i	3%	-5	-44%	0%
COCCN1C(=O)c2[nH]nc(-c3ccccc3O)c2C1c1ccc(Cl)c(Cl)c1 (stereo not given)	nt	0%	-70*	nt	nt
CCS(=O)(=O)Nc1ccc(C2=NN(C(=O)c3ccco3)C(c3ccco3)C2)cc1 (stereo not given)	i	0%	-24	-54%	?
CCOc1ccc2[nH]c(=O)c(CN(Cc3ccccc3)C(=O)N3CCCC3)cc2c1	-132%*	2%	0	-28%	4%
COC(=O)c1cc(Br)c(=O)n(-c2nccs2)c1	?	16µM*	12	14µM*	12%
OCCN1CCN(c2nc(-c3ccccc3)c3cc(Br)ccc3n2)CC1	i	8%	-70*	5%	6%
Cc1ccccc1Cn1c(=O)n(-c2ccc(Cl)cc2)c(=O)c2c3c(sc21)CCCC3	nt	3%	nt	nt	nt
O=C1CCN(C(=O)c2cccs2)c2ccccc21	i	1%	-7	-1%[15.4 µM]	10%
CCC(C)(C(=O)NC1CCCCC1)N(Cc1ccco1)C(=O)c1ccccn1 (stereo not given)	-107%*	3%	-4	-9%	4%
Cc1ccc(Nc2c3c(nc4nncn24)CCC3)cc1C	nt	8%	-1	nt	nt
SMILES	Akt phos inh	RXFP1 agonist	RXFP1 antag	gsp ag	gsp antag
COc1ccc(OC)c2c1C(=O)C(Cl)=C(Cl)C2=O	i	-3%	nt	-69%	35µM*
COc1ccc(-c2cc(=O)[nH]c(=S)[nH]2)cc1	i	4%	-6	10µM*	0%
CC(C)(C)n1ncc2c(=O)n(CC(=O)c3ccccc3)cnc21	-115%*	1%	-6	0%	-16%
COc1ccc(S(=O)(=O)N2CCC(C(=O)NCCC(=O)NCc3ccccc3OC)CC2)cc1	i	2%	?	1%	32µM*
CCN(C(=O)CCS(=O)(=O)c1ccc2c(c1)CCN2C(C)=O)c1cccc(C(F)(F)F)c1	nt	1%	nt	nt	nt
Cc1cccc(N2CCN(S(=O)(=O)c3ccc4c(c3)C(C(C)C)C(=O)N4)CC2)c1C (stereo not given)	nt	4%	nt	nt	nt
COc1ccc(-n2cc3c(-c4cccc(Br)c4)nnc(C)c3n2)cc1	i	0%	?	27%	40µM*
COc1c(OC(C)=O)ccc(/C=C/c2ccc3cccc(OC)c3n2)c1[N+](=O)[O-]	i	-3%	-12	1%	-29%
C#Cc1cccc(NC(=O)c2ccc3c(c2)C(=O)N(Cc2cccnc2)C3=O)c1	i	-1%	-88*	33%[15.4 µM]	40µM*
CC(=O)Nc1nc(C)c(C(C)=O)s1	-106%*	19%	3	?	29%
Cc1ccc(N=Cc2cc3c(cc2O)OC(N)=C(C#N)C3c2ccccc2)cc1 (stereo not given)	i	0%	-69*	-14%	?
CCC(=O)N1CCc2cc(S(=O)(=O)CCC(=O)Nc3cc(Cl)ccc3OC)ccc21	nt	1%	nt	nt	nt
CCOC(=O)c1ccc(NC(=O)C(C)N(c2ccc(OCC)cc2)S(C)(=O)=O)cc1 (stereo not given)	nt	2%	nt	nt	nt
Cc1ccc(C(C)(C)C)cc1S(=O)(=O)Nc1cccc(C(=O)N2CCN(c3ccccn3)CC2)c1	i	1%	?	-19%	40µM*
COc1ccccc1N1CCN(CC(O)COc2ccc(C)cc2C(C)(C)C)CC1 (stereo not given)	nt	6%	-83*	nt	nt
CC(C)Cc1nnc(NC(=O)CSc2nc(=O)cc(N)n2-c2ccccc2)s1	-114%*	0%	0	16%	-2%
Cc1ccc(C)c(NC(=O)CSc2nc(-c3ccccc3)c(C#N)c(=O)[nH]2)c1	nt	-3%	10	nt	nt
CCNc1nc(N)c(C(=C(C#N)C#N)c2ccccc2)s1	i	8%	2	?	-9%
Cc1ccc(OCC(=O)Nc2cccc(C(=O)OCc3cc(=O)n4nc(C)sc4n3)c2)cc1	nt	1%	-8	nt	nt
C[C@H]1C[C@H]2[C@@H]3CCC4=CC(=O)C=C[C@]4(C)[C@@]3(F)[C@@H](O)C[C@]2(C)[C@@]1(O)C(=O)CO	i	nt	nt	nt	-8%
COc1cc(/C=N/NC(=O)c2ccncc2)ccc1OC(=O)c1cccc(Br)c1	i	-2%	-72*	-1%	-25%
CC(=O)Nc1c2c3c(cccc3n(C)c1=O)C(=O)c1ccccc1-2	-113%*	nt	-21	?	4%
O=[N+]([O-])c1ccc2nc(/C=C/c3ccc(Cl)cc3)[nH]c2c1	i	-1%	-23	-17%	35µM*
CCOC(=O)C1C(=O)NC(N2CCN(Cc3ccccc3)CC2)=NC1c1ccccc1 (stereo not given)	-87%*	2%	-2	?	-1%
COc1ccc(-c2nnc(SCC(=O)Nc3ccc(C(C)=O)cc3)nc2-c2ccc(OC)cc2)cc1	nt	1%	-2	nt	nt
Cc1ccc(C(=O)c2cc(O)c(O)c([N+](=O)[O-])c2)cc1	nt	nt	-39	nt	nt
